p53ts 32C kill = kills p53ts cells at the permissive temperature | H1299-p53A138V at 32C, ATP luminescence viability, 24 h | Potency, µM (titrated, usually from 46.1 µM), for the others: top-dose activity change, negative = cytotoxicity, usual class: cytotoxic | 0.93% of 130,000 active | AID 924;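 further: 0% = DMSO and -100% = full killing by reference compound; nearly all actives have a fitted effect of over 55% in size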
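Cells: H1299 p53ts (A138V), 600/well, pre-incubated 16–30 h at 37C. Cpd up to 46 uM, 24 h, 32C. Readout: ATPlite luminescence, 20 min RT. Normalization: DMSO vs tamoxifen 100 uM. AC50 by Hill equation.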
Peg3 imprint = inducers of genomic imprint erasure in mouse ES cells. Potency, µM (titrated, usually from 60.7 µM), without a hit: at the top dose activity change, positive = activation, usual class: activators. mouse ES Peg3-LacZ reporter, beta-gal luminescence, 40 h. 0.02% of 110,000 active. AID 1948
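Gelatin-coated wells received 300 freshly trypsinized female ES cells with a Peg3LacZ-Neo reporter on the maternal allele, then incubated 40 hours at 37C. BetaGlo was added for 5 minutes at room temperature before a single luminescence read.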
p53ts 39C kill = p53ts cell cytotoxicity, nonpermissive temperature; AID 902; Potency, µM (doses to about 46.1 µM), for inactives: top-dose activity change, negative = cell killing, actives largely listed as cytotoxic; H1299-p53A138V viability at 39C, ATP luminescence, 24 h; 1.5% of 130,000 active; further: on the % scale 0 is the no-effect control and ±100 the full control effect; nearly all actives have a fitted effect of over 55% in size
The depositor's hits bear a star; ? = inconclusive; / = no result shown; ! = not confirmed by another sample; [ ] = dose if it differs, or a comment. In the library only some 1.6% were active in any assay of this set; here they are far more common. The call rests on the fitted dose curve; in most records, active means well fitted curve in the direction sought with a large enough effect; inconclusive means small, poorly fitted or top-dose-only effect, or another doubt; inactive means no such curve, though single readings can be large; an effect the other way counts as inactive or inconclusive. Potency means the concentration at half of the fitted maximal effect.

SMILES	p53ts 32C kill	Peg3 imprint	p53ts 39C kill
CCCn1c(SCc2nc(-c3ccccc3OCC)no2)nnc1-c1ccc(Cl)cc1	22%	-5%[10.9 µM]	-3%
Fc1ccc(-c2cn3cc(Cc4ccc(Cl)cc4)sc3n2)cc1	-17%	-13%[10.9 µM]	-21%
Cc1cccn2c(=O)cc(COc3cccc(NC(=O)COc4ccccc4)c3)nc12	-4%	28%[10.9 µM]	-15%
Nc1ncnc2c1nc(Sc1ccc(Cl)cc1)n2[C@@H]1O[C@H]2COP(=O)(O)O[C@@H]2[C@H]1O	1%	/	-12%
Cc1cc([N+](=O)[O-])ccc1NC(=O)/C=C/c1cccs1	/	/	-20%
CC(C)(C)C(=O)Nc1ccc(Cl)c(-c2nc3ccccc3[nH]2)c1	-4%	-12%[10.9 µM]	3%
CCOC(=O)C1(N(CC)CC)Sc2cc(C)ccc2NC1=O (centres undefined)	-18%	-30%	16µM*
CCc1ccccc1-n1c(C)nc2cc(C(=O)NCCc3ccc(Cl)cc3)ccc21	?	-10%[10.9 µM]	-12%
Cc1nc(-c2cccnc2)sc1CCNS(=O)(=O)c1ccc(F)cc1	6%	15%[10.9 µM]	-8%
CCCOc1cccc(C(=O)Nc2cccc(NC(=O)c3ccc(Cl)cc3Cl)c2)c1	0%	4%[10.9 µM]	1%
O=C(NC1CC1)c1ccc(-c2nc3ccccc3s2)s1	0.5µM*	-83%	0.4µM*
CS(=O)c1nc(-c2ccc(Br)cc2)cc(-c2ccccc2)c1C#N (centres undefined)	20µM*	-26%	?
C[C@@H]1CC2C3CCC4=CC(=O)C=CC4(C)[C@@]3(F)[C@@H](O)CC2(C)[C@@]1(O)C(=O)CO (some centres undefined)	/	-4%	/
COc1cccc(CNC(=O)C2CCN(S(=O)(=O)c3cn(C)cn3)CC2)c1	-3%	-3%[10.9 µM]	4%
COc1cc(NC(=O)CSc2nc(-c3cccs3)cc(C(F)(F)F)n2)cc(OC)c1OC	9%	-15%[10.9 µM]	-8%
C[N+](C)([O-])CCC=C1c2ccccc2CCc2ccccc21	4%[9.22 µM]	-16%[10.9 µM]	-2%[9.22 µM]
CCCCOc1ccc(C(=O)O)cc1	4%	-37%	12%
CC1CCCN(S(=O)(=O)c2ccc(C(=O)Nc3nnc(-c4ccccc4Cl)o3)cc2)C1 (centres undefined)	-19%	-16%	-23%
COc1ccc(OC)c(-c2cc(C(=O)Nc3cnn(Cc4ccc(Cl)cc4Cl)c3)no2)c1	?	-12%[10.9 µM]	4µM*
COc1ccc(NC(=O)CCNS(=O)(=O)c2cccc3nsnc23)cc1Cl	0%	-11%[10.9 µM]	-12%
COc1cc(OC)c(NC(=O)COCc2cc(-c3cccs3)on2)cc1Cl	4%	/	/
CCc1ccc(C2=C(C)C(N3CCC(C(=O)Nc4ccc(F)cc4)CC3)=NS2(=O)=O)cc1	?	-10%[10.9 µM]	10µM*
COc1ccc2c(c1)c1c(c(=O)n(Cc3ccccc3)c(=O)n1CC(=O)Nc1ccccc1OC)n2C	2%	-3%[10.9 µM]	17%
CCC(Oc1ccccc1)C(=O)Nc1ccc(O)c(-c2nc3cc(C)ccc3o2)c1 (centres undefined)	-12%	-5%[10.9 µM]	?
Cc1cccc(CCNC(=O)c2ccc3c(c2)nc2n3CCCCC2)c1	13µM*	-7%[10.9 µM]	7.9µM*
SMILES	p53ts 32C kill	Peg3 imprint	p53ts 39C kill
Cc1nn(-c2ccccc2)c2c1cc1c(=O)[nH]c(=O)nc-1n2-c1cccc(Cl)c1	-3%	18%[10.9 µM]	-6%
O=C(Nc1nc2c(s1)C(=O)CCC2)c1ccccc1	13µM*	-93%	16µM*
Cc1cc(C)c(S(=O)(=O)n2cnc(C)c2)c(C)c1	-5%	-11%[10.9 µM]	-9%
Cc1nnc(N2CCN(C(=O)Nc3cc(F)ccc3F)CC2)c2nn(-c3ccc(Cl)cc3)c(C)c12	?	-10%[10.9 µM]	13µM*
COc1ccc(NC(=O)CN(C)S(=O)(=O)c2ccc3nc(C)sc3c2)cc1	-8%	-15%[10.9 µM]	-7%
Cc1ccc(NC(=O)Nc2nnc(SCC(=O)N3CCCCC3)s2)cc1	1%	-1%[10.9 µM]	?
CC(C)(CO)Cc1cc(C(C)(C)C)c(O)c(C(C)(C)C)c1	20µM*	-13%	32µM*
CN(C)c1ccc(-c2nc(-c3ccccn3)no2)cc1[N+](=O)[O-]	-19%	-8%[10.9 µM]	-12%
Cc1ccc(Cl)cc1N1CCN(CCCNC(=O)c2nnc(Cc3cccc(Cl)c3)o2)CC1	-4%	-15%[10.9 µM]	13µM*
CCOc1ccc(C2C(C(=O)Nc3ccc(C)cc3C)=C(C)Nc3c(C(=O)Nc4ccc(C)cc4)cnn32)cc1OC (centres undefined)	2%	4%[10.9 µM]	-9%
OCCNc1nc(Nc2ccccc2)nc2ccccc12	-9%	/	2%
Cc1cc(OCC(=O)Nc2ccc(C(=O)OC3CCCCC3)cc2)cc(C)c1Cl	10%	-16%[10.9 µM]	11%
O=C(O)/C=C\C(=O)Nc1ccccn1	-7%[9.22 µM]	-14%[10.9 µM]	-1%[9.22 µM]
COc1cc(N=c2c([N+](=O)[O-])nn(-c3ccc4c(c3)OCCO4)n2O)cc(OC)c1	/	/	11µM*
CCc1ccccc1NC(=O)CC(c1ccc(F)cc1)N1Cc2ccccc2C1=O (centres undefined)	-19%	2%[10.9 µM]	-16%
CCCC(=O)Oc1c(Sc2ccc(C)cc2)c(C)nn1-c1ccccc1	-1%	16%[10.9 µM]	-20%
O=C(N[C@@H](Cc1ccccc1)C(=O)CCl)OCc1ccccc1	4µM*	-30%	3.2µM*
CCCSc1ncc(Cl)c(C(=O)Nc2nc3ccc(OCC)cc3s2)n1	6%	14%[10.9 µM]	17%
COc1ccc(-c2[nH]ncc2C(=O)NCc2cccc(F)c2)cc1	4%	23%[10.9 µM]	-20%
CCN(c1ccccc1)c1ncnc2c1cnn2-c1ccc(OC)cc1	?	-5%[10.9 µM]	13µM*
CCCCCCCCNC(C)C(O)c1ccc(SC(C)C)cc1 (centres undefined)	?	-48%	20µM*
Cc1ccc(-c2cc(C(=O)Oc3ccccc3)c3cc(C)ccc3n2)cc1	-17%	-6%[10.9 µM]	-19%
Cc1ccc(-c2nc3n(n2)Cc2ccccc2-3)cc1	8.9µM*	/	6.3µM*
CCOC(=O)c1ccc(N2C(=O)c3n[nH]c(-c4cccs4)c3C2c2ccc(C)cc2)cc1 (centres undefined)	0%	21%[10.9 µM]	15%
CCOc1c(Cl)cc(C(=O)N(Cc2ccc(N(C)C)cc2)Cc2ccco2)cc1Cl	8%	-13%[10.9 µM]	-19%
SMILES	p53ts 32C kill	Peg3 imprint	p53ts 39C kill
CSCc1nnc(NC(=O)c2ccc(S(=O)(=O)N(CC(C)C)CC(C)C)cc2)o1	-4%	-24%	13µM*
O=C(Nc1ccc(NC(=O)c2cc3ccccc3o2)cc1)c1ccccc1	-2%	-13%[10.9 µM]	-2%
CCc1ccccc1NC(=O)c1cnc(N2CCCCC2)c2ccccc12	0%	14%[10.9 µM]	-5%
O=C(Nc1ccc2c(c1)nc1n2CCOC1)c1ccccc1	13µM*	-52%	16µM*
CCS(=O)(=O)c1ncc(Cl)c(C(=O)NCc2ccc(OC)cc2)n1	?	-27%[10.9 µM]	?
COc1ccccc1NC(=O)c1c(NCc2ccc(C)o2)sc2c1CCC(C)C2 (centres undefined)	?	-14%[10.9 µM]	15%
Cc1oc2ccc(O)c(CN(C)Cc3ccccc3)c2c1C(=O)Nc1cccc(C(F)(F)F)c1	14µM*	-8%[10.9 µM]	20µM*
O=C(CCn1c(=O)c2cccn2c2ccc(F)cc21)NCCc1ccc(Cl)cc1	6%	18%[10.9 µM]	-19%
O=C(Nc1nnc2n1CCS2)c1ccccc1	-2%	-17%[10.9 µM]	-1%
COc1ccc(OC)c(-c2cc(C(=O)N3CCN(c4ncccn4)CC3)c3ccccc3n2)c1	-20%	-18%	-13%
COc1ccc(-c2nnc(Nc3nc4c(OC)cccc4s3)o2)c(OC)c1	?	-31%	10µM*
COC(=O)c1sccc1S(=O)(=O)N(CC(=O)NCc1ccc(F)cc1)c1ccc(C)c(C)c1	3%	-5%[10.9 µM]	-16%
Cc1cccc(C(=O)Nc2sc3c(c2C(=O)O)CCCC3)c1	?	-71%[10.9 µM]	13µM*
CNCCC=C1c2ccccc2CCc2ccccc21	20µM*!	-36%	20µM*!
Cc1oc(C)c2c(=O)cc(-c3ccc4c(c3)OCO4)cc(OC(=O)c3cccc(Br)c3)c12	7%	-10%[10.9 µM]	-1%

Bioassay records as filed in PubChem BioAssay.
